Key:
Conditions in all cases: concentration: 1 μM,replicates: in singlicate; n = 1
NIM1 = tested on: T1, NIM1
T1 construct: gene MGC42105

NLK = tested on: NLK
OSR1 = tested on: T2, OSR1
T2 construct: gene OXSR1

PAK1 = tested on: PAK1
PAK2 = tested on: PAK2
PAK3 = tested on: PAK3
PAK4 = tested on: PAK4
PAK6 = tested on: PAK6
PAK7 = tested on: PAK7
PCTK1 = tested on: T3, PCTK1
T3 construct: gene CDK16
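Further: KINOMEscan kinase panel screen.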

| SMILES | %Inh (NIM1) | %Inh (NLK) | %Inh (OSR1) | %Inh (PAK1) | %Inh (PAK2) | %Inh (PAK3) | %Inh (PAK4) | %Inh (PAK6) | %Inh (PAK7) | %Inh (PCTK1) |
| --- | --- | --- | --- | --- | --- | --- | --- | --- | --- | --- |
| COc1cccc(C2=C(Nc3cccc(Cl)c3)C(=O)NC2=O)c1 [SB-341556] | 3% | 5% | 27% | 4% | 19% | 100% | 0% | 0% | 8% | 9% |
| CCNCC(Cc1ccccc1)NC(=O)c1cc(Br)c(-c2ccnc3[nH]ccc23)s1.Cl.Cl (stereo not drawn) [GSK1383280] | 20% | 0% | 8% | 26% | 40% | 62% | 44% | 60% | 78% | 0% |
| Cc1ccn2nc(-c3ccc(F)cc3)c(-c3ccncc3)c2c1.Cl [GW457859] | 20% | 79% | 0% | 0% | 0% | 0% | 0% | 0% | 21% | 0% |
| CCCC(=O)Nc1n[nH]c2ncccc12 [SB-601436] | 0% | 0% | 0% | 0% | 17% | 0% | 0% | 0% | 0% | 0% |
| Cn1ccc2ncnc(Oc3ccc(NC(=O)Nc4ccnc(C(F)(F)F)c4)c(Cl)c3)c21 | 0% | 14% | 0% | 23% | 13% | 100% | 7% | 0% | 0% | 21% |
| CCOC(=O)N1CCC(n2cnc(-c3ccc(F)cc3)c2-c2ccnc(N)n2)CC1 [SB-219952] | 31% | 92.7% | 1% | 3% | 26% | 9% | 28% | 6% | 11% | 0% |
| COC(=O)c1cccc(NC(=O)NC2CCN(c3ccnc(Nc4cc(OC)c(OC)c(OC)c4)n3)C2)c1 (stereo not drawn) [GSK1379767] | 40% | 32% | 0% | 10% | 0% | 18% | 5% | 0% | 18% | 0% |
| CN(c1ccccc1CNc1nc(Nc2ccc3c(c2)CC(=O)N3)ncc1C(F)(F)F)S(C)(=O)=O | 0% | 0% | 0% | 0% | 0% | 68% | 2% | 0% | 11% | 28% |
| COc1cccc(CNC(=O)NC2CCN(c3ccnc(Nc4cc(OC)c(OC)c(OC)c4)n3)C2)c1 (stereo not drawn) [GSK1379765] | 21% | 0% | 3% | 0% | 8% | 11% | 0% | 0% | 1% | 3% |
| O=C(Nc1ccc(Oc2ccc3nc(NC(=O)C4CC4)cn3n2)c(F)c1)c1cccn(-c2ccccc2)c1=O | 0% | 0% | 0% | 0% | 0% | 0% | 0% | 0% | 0% | 0% |
| Cl.Nc1n[nH]c2cc(-c3ccccn3)ccc12 [GSK2189892] | 0% | 0% | 11% | 9% | 2% | 0% | 0% | 2% | 16% | 0% |
| Cn1ccc2ncnc(Oc3ccc(NC(=O)Nc4cncc(C(F)(F)F)c4)c(Cl)c3)c21 | 0% | 9% | 0% | 25% | 0% | 0% | 1% | 0% | 0% | 0% |
| CC(=O)Nc1ccc(-c2cc3ncnc(SCC(=O)O)c3s2)cc1 | 0% | 0% | 7% | 0% | 0% | 0% | 0% | 0% | 8% | 28% |
| CN1CCN(CCNc2nc3cc(Oc4ccc(NC(=O)Nc5cc(C(F)(F)F)ccc5F)cc4)ccc3[nH]2)CC1.Cl.Cl [GW768504] | 0% | 0% | 0% | 0% | 30% | 6% | 10% | 0% | 0% | 0% |
| C[C@@H](Oc1cc(-n2cnc3cc(-c4ccncc4)ccc32)sc1C(N)=O)c1ccccc1Cl [GSK479719] | 51% | 0% | 18% | 21% | 22% | 27% | 0% | 5% | 94.2% | 1% |
| O=C(Nc1n[nH]c2cc(-c3ccco3)ccc12)C1CC1 [SB-737447] | 0% | 4% | 12% | 0% | 48% | 0% | 1% | 0% | 8% | 36% |
| Cn1ccc2ncnc(Oc3ccc(NC(=O)Nc4cnn(C(C)(C)C)c4)c(Cl)c3)c21 | 0% | 38% | 6% | 13% | 34% | 45% | 5% | 19% | 0% | 24% |

| SMILES | %Inh (NIM1) | %Inh (NLK) | %Inh (OSR1) | %Inh (PAK1) | %Inh (PAK2) | %Inh (PAK3) | %Inh (PAK4) | %Inh (PAK6) | %Inh (PAK7) | %Inh (PCTK1) |
| --- | --- | --- | --- | --- | --- | --- | --- | --- | --- | --- |
| Cl.Cl.NC[C@H](CC1CCCCC1)NC(=O)c1ccc(-c2ccnc3[nH]ccc23)s1 [GSK1581428] | 14% | 12% | 19% | 22% | 38% | 94.8% | 34% | 62% | 68% | 6% |
| C[C@@H]1CNc2c(sc3ccc4nc(-c5ccc(O)cc5)ccc4c23)C(=O)N1 | 26% | 8% | 0% | 20% | 32% | 0% | 9% | 17% | 0% | 0% |
| NC(=O)c1ccc(-c2cc3ncnc(SCC(=O)O)c3s2)cc1 | 0% | 0% | 0% | 0% | 0% | 0% | 0% | 0% | 0% | 0% |
| COc1cc(Nc2nccc(N3CCC(NC(=O)c4cccc(C#N)c4)C3)n2)cc(OC)c1OC (stereo not drawn) [GSK1379751] | 16% | 7% | 2% | 2% | 0% | 0% | 0% | 0% | 1% | 0% |
| Cn1ccc2ncnc(Oc3ccc(NC(=O)Nc4cc(C(C)(C)C)on4)c(Cl)c3)c21 | 0% | 67% | 20% | 20% | 23% | 46% | 8% | 1% | 0% | 27% |
| CS(=O)c1ccc(-c2coc3ccc(-c4n[nH]c(=O)o4)cc23)cc1 (stereo not drawn) | 7% | 11% | 83% | 0% | 36% | 18% | 4% | 5% | 19% | 14% |
| CN1CCN(CCCNc2nccc(-c3c(-c4ccc(F)cc4)nn4cc(C(N)=O)ccc34)n2)CC1 [GW622475] | 9% | 70% | 19% | 26% | 22% | 34% | 0% | 7% | 24% | 6% |
| OCCn1cc(-c2cnc3nnn(Cc4ccc5ncccc5c4)c3n2)cn1 | 0% | 0% | 0% | 6% | 13% | 0% | 11% | 0% | 0% | 0% |
| O=C(NOCC1CC1)c1cc(Br)c(F)c(F)c1Nc1ccc(I)cc1Cl | 25% | 0% | 0% | 2% | 12% | 16% | 0% | 0% | 0% | 0% |
| CN(c1ccc2c(c1)nc(NCc1ccc(F)cc1)n2C)c1ccnc(Nc2ccc(CS(C)(=O)=O)cc2)n1.Cl [GW813244] | 0% | 0% | 0% | 10% | 35% | 12% | 15% | 0% | 0% | 0% |
| N#Cc1cccc(C(=O)NC2CCN(c3ccnc(Nc4ccc(F)cc4)n3)C2)c1 (stereo not drawn) [GSK1379708] | 16% | 0% | 6% | 0% | 4% | 0% | 0% | 27% | 0% | 1% |
| Cc1ccc2c(-c3ccnc(Nc4ccc(C(F)(F)F)cc4)n3)cnn2n1 [GW819776] | 3% | 24% | 0% | 1% | 50% | 18% | 0% | 0% | 0% | 6% |
| Cc1cccc2c(-c3ccncc3)c(-c3ccc(F)cc3)nn12.Cl [GW461487] | 10% | 65% | 0% | 24% | 8% | 100% | 0% | 0% | 0% | 0% |
| CCn1c(-c2nonc2N)nc2cncc(CNC3CCNCC3)c21.Cl [SB-747651] | 31% | 18% | 4% | 0% | 51% | 45% | 0% | 2% | 0% | 8% |
| COc1cc2ncn(-c3cc(OCC4CCCCC4)c(C(N)=O)s3)c2cc1OC [GSK204559] | 3% | 0% | 15% | 9% | 17% | 18% | 0% | 0% | 1% | 3% |
| CS(=O)(=O)c1cccc(CNc2nc(Nc3ccc4c(c3)[C@@H]3C[C@@H]4CNC3=O)ncc2C(F)(F)F)c1 | 0% | 0% | 48% | 5% | 12% | 0% | 0% | 18% | 20% | 0% |

— PMC5540273 (PLoS ONE, 2017)
